An excerpt weighted towards active compounds, which were near 19% of everything screened.
DT40 TDP1 no CPT = qHTS for Inhibitors of human tyrosyl-DNA phosphodiesterase 1 (TDP1): qHTS in cells in absence of CPT; DT40 Tdp1-/- hTDP1 cells, no CPT, ATP luminescence, 48 h; Potency, µM (highest dose often 46.2 µM), inactives show top-dose activity change, negative = growth inhibition, most hits filed as inhibitors; 15% of 420,000 active; further: potency means the concentration at half of the fitted maximal effect; on the % scale 0 is the no-effect control and ±100 the full control effect; nearly all actives have a fitted effect of over 55% in size
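Stably hTDP1-transfected Tdp1-null chicken DT40 cells were treated with library compounds minus camptothecin and grown for at least 48 hr at 37 °C, after which cellular ATP was quantified by luminescence.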
HepG2 tox = HepG2 cytotoxicity, counter-screen for TGF-b inhibitors; Potency, µM (highest dose often 46.1 µM), for the others: at the top dose activity change, negative = cytotoxicity, hits mostly cytotoxic; 0.76% of 410,000 active; HepG2 CAGA-GFP viability, ATP luminescence, 18 h; further: potency means the concentration at half of the fitted maximal effect
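CellTiter-Glo luminescence gave cytotoxicity after 18 hours at 37 degrees C. The cells were HepG2 CAGA-GFP in 1% FBS DMEM, stimulated with 500 pg/mL TGF-beta after compound addition. %Activity was normalised to no-cell wells (complete cell-killing) and DMSO (no toxicity), and curves were fitted and classified.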
TGFb SMAD3 inh = TGF-b pathway inhibition | HepG2 CAGA-GFP TGF-b/SMAD3 reporter, GFP fluorescence, 18 h; TGF-beta stimulated, 500 pg/mL final | Potency, µM (highest dose often 46.1 µM), for the others: at the top dose activity, negative = inhibition, hits mostly inhibitors | 1.2% of 410,000 active | AID 588855; further: potency means the concentration at half of the fitted maximal effect; on the % scale 0 is the no-effect control and ±100 the full control effect; nearly all actives have a fitted effect of over 65% in size
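GFP signal (ex488/em500-530) from TGF-beta-stimulated HEPG2 CAGA-GFP cells, 500 pg/mL final, 18 h at 37 degrees C in DMEM plus 1% FBS, normalized to unstimulated and DMSO-stimulated controls.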
DT40 TDP1 CPT = DT40-hTDP1 cell growth loss with CPT; Potency, µM (doses to about 46.2 µM), for inactives: top-dose activity change, negative = growth inhibition, usual class: inhibitors; AID 686979; 12% of 420,000 active; chicken DT40 Tdp1-/-;hTDP1 cells + 20 nM CPT, ATP luminescence, 48 h; further: potency means the concentration at half of the fitted maximal effect; on the % scale 0 is the no-effect control and ±100 the full control effect; nearly all actives have a fitted effect of over 55% in size
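Chicken DT40 Tdp1-/- cells stably complemented with human TDP1 were seeded at 400 cells/well in medium containing 20 nM camptothecin, exposed to pin-transferred compounds, and grown at 37 °C for at least 48 hr. Viability was read as ATP luminescence.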
ASM inhibitor = inhibitors of human secretory acid sphingomyelinase. P17405. placental ASM, HMU-PC fluorogenic substrate, 60 min. Potency, µM (series often up to 57.5 µM), inactives show top-dose activity change, negative = inhibition, hits mostly inhibitors. 0.006% of 340,000 active; further: potency means the concentration at half of the fitted maximal effect
Target sequence (P17405 47-631 limits assumed): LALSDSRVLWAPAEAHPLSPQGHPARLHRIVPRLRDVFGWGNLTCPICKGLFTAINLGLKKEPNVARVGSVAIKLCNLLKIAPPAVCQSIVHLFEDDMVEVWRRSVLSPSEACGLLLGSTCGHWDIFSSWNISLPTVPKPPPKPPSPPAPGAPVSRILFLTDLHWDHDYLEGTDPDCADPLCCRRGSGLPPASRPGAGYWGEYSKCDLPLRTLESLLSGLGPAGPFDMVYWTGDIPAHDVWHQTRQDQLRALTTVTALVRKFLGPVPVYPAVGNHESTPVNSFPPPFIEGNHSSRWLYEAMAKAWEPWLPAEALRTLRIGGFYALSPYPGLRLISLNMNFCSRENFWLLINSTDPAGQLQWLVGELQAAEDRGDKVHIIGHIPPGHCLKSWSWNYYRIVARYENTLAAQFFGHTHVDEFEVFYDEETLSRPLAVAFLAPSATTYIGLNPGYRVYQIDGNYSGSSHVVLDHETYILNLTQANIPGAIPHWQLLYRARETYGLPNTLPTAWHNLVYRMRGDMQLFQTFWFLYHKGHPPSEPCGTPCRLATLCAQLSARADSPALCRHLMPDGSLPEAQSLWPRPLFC
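qHTS format. ASM enzyme prepared from human placenta hydrolyses the fluorogenic substrate HMU-PC0 (9 uM final) over 60 min at 37 °C after a 10 min compound preincubation.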
IL-1B inflam inh = inflammasome signaling inhibition, IL-1 beta readout. 4.7% of 360,000 active. AID 743279. activity change, % at 57.5 µM. THP-1 LPS/ATP IL-1B secretion, AlphaLISA, 16 h; active compounds read low; in the data active means activity change below about -50%; inconclusive means mostly about -30% to -49%; further: on the % scale 0 is the no-effect control and ±100 the full control effect
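Secreted IL-1B measured by AlphaLISA bead assay after 16 h compound exposure of THP-1 cells; compounds (final up to 57.5 uM) added 1 h before LPS (250 ng/mL) and ATP (1.25 mM) stimulation; lower signal means less secretion.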
* marks the source's active call; other numbers are inactive results; i = inactive; ? = inconclusive; · = not tested or not shown. Unless noted, the call rests on the fitted dose curve; in most records, active means well fitted curve in the direction sought with a large enough effect; inconclusive means small, poorly fitted or top-dose-only effect, or another doubt; inactive means no such curve, though single readings can be large; an effect the other way counts as inactive or inconclusive.

SMILES	DT40 TDP1 no CPT	HepG2 tox	TGFb SMAD3 inh	DT40 TDP1 CPT	ASM inhibitor	IL-1B inflam inh
O=[N+]([O-])c1c(NCc2ccco2)ncnc1NCc1ccco1	-4.2%	-15.3%	6.6%	-4.1%	-3.7%	-18.7
O=C(Nc1cccc([N+](=O)[O-])c1)Nc1cccc([N+](=O)[O-])c1	2.91µM*	-26.5%	-28.5%	4.61µM*	-1.8%	-57.0*
COc1ccc(Cn2ccnc2SCC(=O)Nc2ccc(C)cc2C)cc1	-21.4%	-6.4%	?	-15.3%	·	·
O=C(CC1C(=O)NCCN1Cc1cccc(Oc2ccccc2)c1)NCCc1ccncc1 (stereo unspecified)	?	-18.5%	-12.3%	-29.6%	4.7%	-2.2
Cc1ccc(NC2=NCC(Cc3ccc(Br)cc3)S2)cc1 (stereo unspecified)	?	-67.0%	?	?	-5.4%	-96.2*
O=S1(=O)CC(N2CCN(CC3CC3)CC2)CN1Cc1ccc(F)cc1 (stereo unspecified)	?	0.3%	1.2%	-20.0%	·	30.8
COc1ccc(C(=O)c2ccccc2)cc1	-11.4%	15.4%	2.2%	16.2%	-0.9%	16.1
CCN(CC)C1=NS(=O)(=O)c2cc([N+](=O)[O-])ccc21	23.1µM*	7.4%	13.2%	18.4µM*	-0.1%	4.9
CCCC(=O)Nc1ccc(NC(=O)c2ccccn2)cn1	?	-25.3%	15.0%	-25.9%	-0.4%	-8.7
CNc1cc(C)c(C#N)c2nc3ccccc3n12	-27.3%	-3.7%	1.5%	-20.2%	i	-10.1
Brc1cc2c(cc1/C=N/Nc1nc(N3CCCC3)nc(N3CCOCC3)n1)OCO2	16.4µM*	-14.1%	-5.2%	25.9µM*	-3.4%	?
CCS(=O)(=O)N1CCC(C(=O)c2ccc(Cl)cc2)CC1	?	-13.8%	2.0%	20.6µM*	0.3%	-7.9
O=C(CSc1nc2ccccc2c(=O)n1CCCN1CCOCC1)Nc1ccccc1OC(F)F	20.6µM*	-6.5%	-19.2%	18.4µM*	1.1%	-23.8
COCCNC(=O)c1c(CSc2ccc(Cl)cc2)noc1C(=O)NCc1ccccc1	?	-21.2%	-6.3%	?	-10.4%	-3.0
COc1ccc(CC(=O)Nc2ccc3nc(N4CCCCC4)cc(C)c3c2)cc1	?	-25.1%	?	23.1µM*	·	·
O=C(Cc1ccc([N+](=O)[O-])cc1)NCc1ccc2c(c1)OCO2	-25.0%	5.2%	5.5%	-11.1%	3.4%	0.0
Cc1nc2ccccn2c1-c1csc(Nc2cccc(O)c2)n1	1.64µM*	1.5%	?	0.731µM*	0.4%	-103.6*
CCc1nc2ccc(C(=O)NCCN3CCCC3)cn2c1N(C)Cc1ccc(OC)cc1	?	3.2%	42.6%	?	·	?
CCS(=O)(=O)N1CCc2cc(C(=O)Nc3ccc(C)c(Cl)c3)ccc21	13µM*	-47.5%	?	18.4µM*	·	·
CC(C)c1ccc(/C=C/C(=O)Nc2ccc(CN3CCOCC3)cc2)cc1	13µM*	-8.2%	-8.0%	8.2µM*	-8.1%	-93.8*
COc1cc(NC(=O)c2cnc(N)s2)cc(C(=O)Nc2cccc(C(F)(F)F)c2)c1	18.4µM*	-61.8%	?	?	-14.1%	55.7
NS(=O)(=O)c1ccc(NC(=O)Cc2c(F)cccc2Cl)cc1	-7.7%	-2.2%	-4.4%	-5.1%	1.2%	4.3
COP(=O)(OC)c1nc(-c2ccccc2)oc1N1CCOCC1	0.3%	-19.2%	-1.8%	22.5%	2.4%	2.4
COc1ccc(C(=O)C2CCCN(Cc3cc(C)c(O)c(C)c3)C2)c(OC)c1 (stereo unspecified)	20.6µM*	-0.1%	?	?	0.2%	?
CCc1nc2c(sc3nc4c(cc32)COC(C)(C)C4)c(=O)n1Cc1ccco1	23.1µM*	-0.8%	0.0%	23.1µM*	-4.9%	0.0
SMILES	DT40 TDP1 no CPT	HepG2 tox	TGFb SMAD3 inh	DT40 TDP1 CPT	ASM inhibitor	IL-1B inflam inh
O=C1NC[C@@H](CCCCN2C[C@H](Cc3ccc(O)cc3)N(CCc3ccccc3)C(=O)C2=O)N(CCC2CCCCC2)C1=O	-3.8%	·	·	1.9%	·	?
COc1ccc(C2C(=O)N(C3CCCCC3)CC(=O)N2CCC2=CCCCC2)cc1 (stereo unspecified)	16.4µM*	-20.9%	0.0%	?	·	·
CCN(CC(O)Cn1c2ccccc2c2ccccc21)S(=O)(=O)c1ccc(F)cc1 (stereo unspecified)	?	-93.1%	?	?	-12.6%	?
COc1ccccc1OCC(=O)Nc1cc(-c2ccc(C)cc2)no1	-22.3%	-19.8%	-16.0%	1.0%	·	·
Cc1cc(O)ccc1N/C=C(\C#N)c1nc2ccccc2o1	11.6µM*	-26.7%	-24.5%	?	68.6%	3.2
S=c1[nH]cc2cnccn12	-7.5%	-53.2%	-19.8%	-13.1%	·	10.6
O=S(=O)(c1ccc(F)cc1)N(CCO)CC(O)Cn1c2ccccc2c2ccccc21 (stereo unspecified)	16.4µM*	-67.3%	?	?	-12.0%	-4.3
CN1CCc2c(n(CC(O)CNCc3ccccc3)c3ccccc23)C1=O (stereo unspecified)	8.2µM*	-37.4%	?	8.2µM*	4.6%	?
C/C(=N\NC(=S)NC1CCCCC1)c1ccccc1	29.1µM*	5.0%	0.0%	?	-1.9%	18.7
CCCCn1nnnc1C(c1ccccc1)N1CCN(c2cccc(C)c2C)CC1 (stereo unspecified)	16.4µM*	·	·	?	·	-15.3
O=S1(=O)CC(N2CCSCC2)CN1Cc1cn(Cc2ccccc2)nn1 (stereo unspecified)	-18.9%	·	·	3.1%	·	40.7
O=S(=O)(Nc1cccc(-c2cn3c(n2)SCC3)c1)c1ccccc1	?	17.6%	24.6%	-7.7%	-4.8%	-7.9
COc1cccc(Cn2c(-c3nonc3NC(C)=O)nc3ccccc32)c1	13µM*	-25.9%	2.5%	13µM*	·	·
CC(C)COc1ccc(CN=C(N)N=C(N)N)cc1Cl	4.11µM*	-13.8%	-11.7%	6.51µM*	-1.4%	?
CCOC(=O)N1CCN(C(=O)c2cccc(N3C(=O)NC4CC3(C)Oc3ccc(Cl)cc34)c2)CC1 (stereo unspecified)	3.26µM*	-3.6%	-22.8%	?	-1.0%	8.5
Cc1ccc2c(=O)cc(C(=O)Nc3ccc(S(=O)(=O)N4CCCCC4)cc3)oc2c1	-19.1%	-48.3%	-5.0%	-23.0%	·	·
